Measured values from PubChem BioAssay (NCI).
The panel holds about 83,000 compounds, 20% with a hit somewhere; the sample as a whole holds those more often.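 A percent growth of 40 corresponds to 60% growth inhibition; 0 means no net growth; -100 means all cells died. Active threshold: below 10.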 Values without a mark were called inactive. The source made the active and inactive calls.

What was measured:
Experiment in all cases: NCI-60 one-dose screen, 48 h (100 = growth as untreated, 0 = no growth, -100 = all killed)
Details in all cases: 10 µM unless noted
HCT-15 colon = test system: HCT-15 colon
HT29 colon = test system: HT29 colon
SNB-75 CNS = test system: SNB-75 CNS
SNB-19 CNS = test system: SNB-19 CNS
U251 CNS = test system: U251 CNS
PC-3 prostate = test system: PC-3 prostate
SK-MEL-5 melanoma = test system: SK-MEL-5 melanoma
UACC-62 melanoma = test system: UACC-62 melanoma
LOX IMVI melanoma = test system: LOX IMVI melanoma
SK-MEL-28 melanoma = test system: SK-MEL-28 melanoma

CC(=O)OC[C@]1(C)C=C2C(=O)[C@](C)(O)C3(CC3)C(C)=C2[C@H]1OC(=O)N(C)CCN(C)C(=O)OC(C)(C)C
growth (HCT-15 colon): 3.65% (active)
growth (HT29 colon): 0.176% (active)
growth (SNB-75 CNS): -15.1% (active)
growth (SNB-19 CNS): 8.79% (active)
growth (U251 CNS): 4.09% (active)
growth (PC-3 prostate): -21.4% (active)
growth (SK-MEL-5 melanoma): -74.4% (active)
growth (UACC-62 melanoma): -52% (active)
growth (LOX IMVI melanoma): -6.97% (active)
growth (SK-MEL-28 melanoma): -4.04% (active)

Clc1ccc(CSC(Cn2ccnc2)c2ccc(Cl)cc2Cl)cc1 (stereo not given)
growth (HCT-15 colon): 29%
growth (HT29 colon): 30.5%
growth (SNB-75 CNS): 57.9%
growth (SNB-19 CNS): 47.3%
growth (U251 CNS): 27.8%
growth (PC-3 prostate): 15%
growth (SK-MEL-5 melanoma): -9.89% (active)
growth (UACC-62 melanoma): 29.5%
growth (LOX IMVI melanoma): 18%
growth (SK-MEL-28 melanoma): 62.3%

COc1ccc(/C=C\c2cc(OC)c(OC)c(OC)c2)cc1NC(=O)/C=C/c1ccc(OC)c(OC)c1
growth (HCT-15 colon): 29.7%
growth (HT29 colon): 15.7%
growth (SNB-75 CNS): 16%
growth (SNB-19 CNS): 36.6%
growth (U251 CNS): 35.4%
growth (PC-3 prostate): 31.7%
growth (SK-MEL-5 melanoma): 5.07% (active)
growth (UACC-62 melanoma): 36.6%
growth (LOX IMVI melanoma): 30.8%
growth (SK-MEL-28 melanoma): 51.8%

C=CC[n+]1ccc(-c2cc[n+](CC=C)cc2)cc1
growth (HCT-15 colon): 96.4%
growth (HT29 colon): 29.1%
growth (SNB-75 CNS): 92.5%
growth (SNB-19 CNS): 111%
growth (U251 CNS): 89.4%
growth (PC-3 prostate): 90.9%
growth (SK-MEL-5 melanoma): 71.4%
growth (UACC-62 melanoma): 110%
growth (LOX IMVI melanoma): 101%
growth (SK-MEL-28 melanoma): 102%

CNC12C3C4C1C1C2C3C41C(=O)N[C@H](C(=O)N(C)[C@H](C[C@@H](OC(C)=O)c1nc(C(=O)N[C@@H](Cc2ccccc2)C[C@H](C)C(=O)OC)cs1)C(C)C)C1CC1 (stereo not given in full)
growth (HCT-15 colon): 11.4%
growth (HT29 colon): -12.6% (active)
growth (SNB-75 CNS): 26.9%
growth (SNB-19 CNS): 33.4%
growth (U251 CNS): 10.1%
growth (PC-3 prostate): 16.9%
growth (SK-MEL-5 melanoma): -54.4% (active)
growth (UACC-62 melanoma): 13.9%
growth (LOX IMVI melanoma): 0.284% (active)
growth (SK-MEL-28 melanoma): 62.3%

CC(=O)Nc1ccc(NC(=O)c2ccc([As](O)O)cc2)cc1
growth (HCT-15 colon): 85%
growth (HT29 colon): 112%
growth (SNB-75 CNS): 89.4%
growth (SNB-19 CNS): 92.9%
growth (U251 CNS): 56.5%
growth (PC-3 prostate): 100%
growth (SK-MEL-5 melanoma): 98.1%
growth (UACC-62 melanoma): 78.3%
growth (LOX IMVI melanoma): 76.4%
growth (SK-MEL-28 melanoma): 118%

O=C1CNC(c2ccccc2)c2cc(Cl)ccc2N1 (stereo not given)
growth (HCT-15 colon): 105%
growth (HT29 colon): 80.4%
growth (SNB-75 CNS): 85.6%
growth (SNB-19 CNS): 96.6%
growth (U251 CNS): 105%
growth (PC-3 prostate): 99.3%
growth (SK-MEL-5 melanoma): 101%
growth (UACC-62 melanoma): 93.4%
growth (LOX IMVI melanoma): 96.3%
growth (SK-MEL-28 melanoma): 116%

COc1cc([C@@H]2c3cc4c(cc3[C@H](OC(C)=O)[C@H]3COC(=O)[C@H]23)OCO4)cc(OC)c1OC
growth (HCT-15 colon): 9.64% (active)
growth (HT29 colon): 5.66% (active)
growth (SNB-75 CNS): 41.4%
growth (SNB-19 CNS): 39.4%
growth (U251 CNS): 18.9%
growth (PC-3 prostate): 30.2%
growth (SK-MEL-5 melanoma): -17.6% (active)
growth (UACC-62 melanoma): 43.2%
growth (LOX IMVI melanoma): 18.7%
growth (SK-MEL-28 melanoma): 64.3%

COc1cc(/C=C\c2cc(OC)c(OC)c(OC)c2)cc(NS(=O)(=O)c2cccc(Cl)c2)c1OC
growth (HCT-15 colon): 10.9%
growth (HT29 colon): 15.3%
growth (SNB-75 CNS): 64.5%
growth (SNB-19 CNS): 41.2%
growth (U251 CNS): 11.1%
growth (PC-3 prostate): 35.1%
growth (SK-MEL-5 melanoma): -29.4% (active)
growth (UACC-62 melanoma): 36.1%
growth (LOX IMVI melanoma): 20%
growth (SK-MEL-28 melanoma): 64%

N#C[Se]CCN1C(=O)c2ccccc2C1=O
growth (HCT-15 colon): 53.2%
growth (HT29 colon): 13.9%
growth (SNB-75 CNS): 2.39% (active)
growth (SNB-19 CNS): 38%
growth (U251 CNS): 27.4%
growth (PC-3 prostate): 41.8%
growth (SK-MEL-5 melanoma): 1.73% (active)
growth (UACC-62 melanoma): 22.7%
growth (LOX IMVI melanoma): 5.83% (active)
growth (SK-MEL-28 melanoma): 25.9%

Cc1cccc(N2CCN(C(C)C#N)CC2)c1 (stereo not given)
growth (HCT-15 colon): 106%
growth (HT29 colon): 105%
growth (SNB-75 CNS): 106%
growth (SNB-19 CNS): 115%
growth (U251 CNS): 103%
growth (PC-3 prostate): 102%
growth (SK-MEL-5 melanoma): 105%
growth (UACC-62 melanoma): 111%
growth (LOX IMVI melanoma): 94.7%
growth (SK-MEL-28 melanoma): 114%

N/C(=N/N=C/c1ccncc1)N[N+](=O)[O-]
growth (HCT-15 colon): 97.3%
growth (HT29 colon): 101%
growth (SNB-75 CNS): 96%
growth (SNB-19 CNS): 104%
growth (U251 CNS): 97.4%
growth (PC-3 prostate): 97.9%
growth (SK-MEL-5 melanoma): 103%
growth (UACC-62 melanoma): 97.3%
growth (LOX IMVI melanoma): 95.5%
growth (SK-MEL-28 melanoma): 110%

O=C(CCCC1CCCCC1)OCC(Cl)(Cl)Cl
growth (HCT-15 colon): 108%
growth (HT29 colon): 103%
growth (SNB-75 CNS): 101%
growth (SNB-19 CNS): 106%
growth (U251 CNS): 97%
growth (PC-3 prostate): 91.4%
growth (SK-MEL-5 melanoma): 107%
growth (UACC-62 melanoma): 98.9%
growth (LOX IMVI melanoma): 101%
growth (SK-MEL-28 melanoma): 113%

Cc1cc(-c2nc3cc(F)ccc3[se]2)cc(F)c1N
growth (HCT-15 colon): 38.2%
growth (HT29 colon): 62.5%
growth (SNB-75 CNS): 91.9%
growth (SNB-19 CNS): 97.2%
growth (U251 CNS): 98.7%
growth (PC-3 prostate): 72.7%
growth (SK-MEL-5 melanoma): 81%
growth (UACC-62 melanoma): 85.7%
growth (LOX IMVI melanoma): 90%
growth (SK-MEL-28 melanoma): 121%

CC1=C(CCCOC(=O)[C@H](N)CC(C)C)C2=C(C)C3(CC3)[C@@](C)(O)C(=O)C2=C1
growth (HCT-15 colon): 4.16% (active)
growth (HT29 colon): 12.6%
growth (SNB-75 CNS): -7.8% (active)
growth (SNB-19 CNS): 45.4%
growth (U251 CNS): 35.9%
growth (PC-3 prostate): 28.5%
growth (SK-MEL-5 melanoma): -67.6% (active)
growth (UACC-62 melanoma): 11.3%
growth (LOX IMVI melanoma): 41.8%
growth (SK-MEL-28 melanoma): 33.8%

CCCCCCCCCCCCNC(c1ccccc1)C(O)c1ccccc1 (stereo not given)
growth (HCT-15 colon): 66.6%
growth (HT29 colon): 52%
growth (SNB-75 CNS): 106%
growth (SNB-19 CNS): 87.4%
growth (U251 CNS): 32%
growth (PC-3 prostate): 79.2%
growth (SK-MEL-5 melanoma): 96.7%
growth (UACC-62 melanoma): 96.7%
growth (LOX IMVI melanoma): 49.8%
growth (SK-MEL-28 melanoma): 97.4%

COc1cc2c(cc1OCCCn1c(-c3ccccn3)nc3ccccc31)N=C[C@@H]1CCCN1C2=O
growth (HCT-15 colon): -22.7% (active)
growth (HT29 colon): -26.7% (active)
growth (SNB-75 CNS): 23.3%
growth (SNB-19 CNS): 27.2%
growth (U251 CNS): -44% (active)
growth (PC-3 prostate): 12.8%
growth (SK-MEL-5 melanoma): -69.7% (active)
growth (UACC-62 melanoma): -75.9% (active)
growth (LOX IMVI melanoma): -7.37% (active)
growth (SK-MEL-28 melanoma): 5.44% (active)

C[C@]12CC[C@H]3[C@@H](CC4SC(N)=NC45C/C(=N/NC(N)=O)CC[C@]35C)[C@@H]1CCC2=O (stereo not given in full)
growth (HCT-15 colon): -47.8% (active)
growth (HT29 colon): 13.2%
growth (SNB-75 CNS): 99%
growth (SNB-19 CNS): -9.98% (active)
growth (U251 CNS): -69.9% (active)
growth (PC-3 prostate): 57.3%
growth (SK-MEL-5 melanoma): 20.6%
growth (UACC-62 melanoma): 38.9%
growth (LOX IMVI melanoma): -67.6% (active)
growth (SK-MEL-28 melanoma): 13%
